High-throughput results: PubChem, National Center for Advancing Translational Sciences (NCATS)
EPAC2 antag: human EPAC2 antagonism, validation; EPAC2 Rap1B BODIPY-GDP exchange, fluorescence; Potency, µM (highest dose often 112 µM), for inactives: top-dose activity, negative = inhibition, actives largely listed as inhibitors; 16,000 tested, 1.7% active; Q8WZA2;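 note: 100% = activation by cAMP agonist control; nearly all actives have a fitted effect of over 40% in size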
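Normalized against a 6.5 mM cAMP agonist control, compounds were tested on 100 nM EPAC2 exchanging Rap1B-bound BODIPY-GDP (250 nM) for 50 uM GDP. Fluorescence drop (ex 480, em 540 nm) was tracked at room temperature over 30 min at 5-min intervals.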
EPAC1 ag val: validation of human EPAC1 agonists. AID 1645883. 16,000 tested, 1% active. EPAC1 Rap1b BODIPY-GDP exchange, fluorescence. O95398. Potency, µM, for inactives: max response, positive = active, usual class: activators; note: nearly all actives have a fitted effect of over 70% in size
Target sequence (O95398 whole entry, looked up): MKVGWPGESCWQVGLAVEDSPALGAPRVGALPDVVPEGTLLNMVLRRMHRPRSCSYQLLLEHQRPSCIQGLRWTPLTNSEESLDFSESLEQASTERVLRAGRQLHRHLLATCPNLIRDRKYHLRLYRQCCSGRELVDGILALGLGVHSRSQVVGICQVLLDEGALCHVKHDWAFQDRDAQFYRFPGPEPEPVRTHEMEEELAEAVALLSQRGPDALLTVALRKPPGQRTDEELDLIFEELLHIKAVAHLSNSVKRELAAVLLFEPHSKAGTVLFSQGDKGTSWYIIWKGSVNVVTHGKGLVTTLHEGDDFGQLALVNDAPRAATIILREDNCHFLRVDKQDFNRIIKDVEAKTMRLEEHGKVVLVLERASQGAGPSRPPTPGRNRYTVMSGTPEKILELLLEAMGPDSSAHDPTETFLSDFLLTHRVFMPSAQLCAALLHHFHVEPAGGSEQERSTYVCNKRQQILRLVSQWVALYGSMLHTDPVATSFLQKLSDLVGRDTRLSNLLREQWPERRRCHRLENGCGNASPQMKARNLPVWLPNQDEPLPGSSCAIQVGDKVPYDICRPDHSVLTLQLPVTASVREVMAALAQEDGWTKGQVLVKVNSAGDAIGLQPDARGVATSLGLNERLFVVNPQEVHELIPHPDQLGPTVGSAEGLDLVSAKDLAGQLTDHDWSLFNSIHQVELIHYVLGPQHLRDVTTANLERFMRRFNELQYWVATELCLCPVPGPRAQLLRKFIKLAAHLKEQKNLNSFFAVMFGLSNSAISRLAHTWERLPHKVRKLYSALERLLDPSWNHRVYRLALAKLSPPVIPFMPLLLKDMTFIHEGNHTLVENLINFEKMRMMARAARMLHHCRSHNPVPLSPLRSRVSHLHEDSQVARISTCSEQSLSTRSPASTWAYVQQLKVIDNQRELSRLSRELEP
Starred values were filed as active, the others as inactive; ? = inconclusive; ! = a repeat was not active; [ ] = another dose, or the depositor's remark. A selection: hits, their analogues and other compounds. The true share with any hit is near 3.1%. Calls come from the whole dose curve; as a rule, active = well fitted curve in the direction sought with a large enough effect; inconclusive = small, poorly fitted or top-dose-only effect, or another doubt; inactive = no such curve, though single readings can be large; an effect the other way counts as inactive or inconclusive. Unless noted, % is set by controls: 0 for no effect and ±100 for the full control effect; potency is the fitted concentration of half-maximal effect.

SMILES	EPAC2 antag	EPAC1 ag val
COc1ccc(C(=O)N2CCC3(CCCN(c4cccc(-c5ccccc5)c4)C3)CC2)cc1	-9.4%	100µM*
CCOC(=O)C1=C(C)NC(=S)NC1c1cccc(O)c1 (centres undefined)	-42.4%	7.0%
O=C(NOCC1CC1)c1ccc(F)c(F)c1Nc1ccc(I)cc1Cl	-14.9%	?
c1cncc(CNc2nc(-c3ccc4c(c3)OCO4)nc3ccccc23)c1	-19.8%	?
COC(=O)[C@H]1[C@H]2C[C@@H]3c4[nH]c5cc(OC)ccc5c4CCN3C[C@H]2C[C@H](OC)[C@@H]1OC	20.3%	3.2%
COC(=O)C1CCN(Cc2ccc3c(c2)CN(C(=O)c2cc(-c4ccc(C)o4)[nH]n2)CCO3)CC1	?	-4.8%
CC(=O)N[C@@H](Cc1c[nH]c2ccccc12)C(=O)OCc1cc(C(F)(F)F)cc(C(F)(F)F)c1	44.7µM*!	4.6%
O=C(c1ccco1)N1CCC2(CC1)CN(c1cccc(-c3ccccc3)c1)C2	?	100µM*
CCOc1nc2cccc(C(=O)OC(C)OC(=O)OC3CCCCC3)c2n1Cc1ccc(-c2ccccc2-c2nn[nH]n2)cc1 (centres undefined)	56.2µM*	?
CC(=O)N1CCC[C@H]1C(=O)NCC1Cc2cc(-c3cccc(OC(F)(F)F)c3)ccc2O1 (some centres undefined)	70.8µM*	3.7%
Cc1ccc(SC[C@H](C)CN2CC[C@H](C)CCC2=O)cc1	?	-42.7%
COc1ccc(CN2CCCC(c3nc(-c4ccncc4)ncc3-c3ccccc3C)C2)c(OC)c1 (centres undefined)	?	15.5%
CN(Cc1ccco1)c1ncnc2ccc(-c3ccoc3)cc12	44.7µM*	-14.2%
Cc1cnc2ccccc2c1/C=C/c1ccc(N(C)C)cc1	-34.1%	100µM*
CC(=O)N[C@@H]([C@@H](O)[C@H](O)[C@H](O)CO)[C@@H](O)CC(=O)C(=O)O	1.2%	-6.6%
CCn1nc(C)cc1C(=O)NCC1Cc2cc(C)cc(-c3ccccc3C(=O)OC)c2O1 (centres undefined)	?	-2.0%
CNc1nc(-c2ccc3c(c2)OCO3)nc2ccccc12	-29.5%	-20.5%
O=C(CN1CCN(Cc2ccc3c(c2)OCO3)CC1)N1c2ccccc2Sc2ccccc21	-22.6%	11.2%
COC(=O)N1CCC2(CCCN(Cc3cc(C(F)(F)F)cc(C(F)(F)F)c3)C2)CC1	-25.1%	-27.7%
C[C@]12CC[C@@H]3c4ccc(O)cc4CC[C@H]3[C@@H]1CC[C@@H]2OP(=O)(O)O	1.4%	1.7%
O=C(c1ccco1)N1CCC2(CC1)CN(c1ccc(-c3ccccc3)cc1)C2	-23.6%	?
Cc1ccc(O)c(N=Nc2ccccc2)n1	56.2µM*!	-13.7%
CC(=O)OCC(=O)[C@@]1(O)CC[C@H]2[C@@H]3CCC4=CC(=O)CC[C@]4(C)C3=CC[C@@]21C	-2.9%	-11.2%
CO[C@H]1C=CO[C@@]2(C)Oc3c(C)c(O)c4c(O)c(cc(O)c4c3C2=O)NC(=O)/C(C)=C\C=C/[C@H](C)[C@H](O)[C@@H](C)[C@@H](O)[C@@H](C)[C@H](OC(C)=O)[C@@H]1C	-15.9%	-12.1%
O=c1c(O)c(-c2ccccc2)oc2cc(O)cc(O)c12	?	6.0%
SMILES	EPAC2 antag	EPAC1 ag val
Cc1noc(C)c1-c1nccc(N(C)Cc2ccco2)n1	-17.9%	-2.2%
Cc1cc(CC(C)CC(C)(C)C)n(O)c(=O)c1 (stereo not drawn) (tested in a mixture with another compound)	?	-65.8%
CN1CCN(CCCN2c3ccccc3Sc3ccc(Cl)cc32)CC1	35.5µM*!	14.1%
CC(=O)N1CCC2(CCCN(c3ccc(-c4ccccc4)cc3)C2)CC1	?	100µM*
CO[C@H]1[C@H](NC(=O)c2cccs2)c2ccccc2C12CCN(Cc1cccn1-c1ccccn1)CC2	-7.3%	-9.1%
CC[C@@]1(O)C(=O)OCc2c1cc1n(c2=O)Cc2cc3c(CN(C)C)c(O)ccc3nc2-1	86.7%	112µM*
Nc1nc2c(nc(Br)n2[C@@H]2O[C@H]3COP(=O)(O)O[C@H]3[C@@H]2O)c(=O)[nH]1	-29.9%	21.3%
O=C1O/C(=C/Br)CCC1c1cccc2ccccc12 (centres undefined)	3.98µM*	-0.8%
CCCN1CCC(=O)N([C@H](COc2ccccc2)Cc2ccccc2)CC1	16.3%	4.6%
C=CC[C@@H]1/C=C(\C)C[C@H](C)C[C@H](OC)[C@H]2O[C@@](O)(C(=O)C(=O)N3CCCC[C@H]3C(=O)O[C@H](/C(C)=C/[C@@H]3CC[C@@H](O)[C@H](OC)C3)[C@H](C)[C@@H](O)CC1=O)[C@H](C)C[C@@H]2OC	79.4µM*	-64.0%
Cc1nn(-c2ccc(F)cc2)c(C)c1CNC(=O)c1ccc(-n2cc(NC(=O)c3ccoc3)cn2)cc1	-15.5%	-13.7%
CCC1CN(Cc2cn[nH]c2-c2ccc(F)cc2)Cc2cc(OC)ccc2O1 (centres undefined)	?	-1.0%
CCCCCCC/C=C\CCCCCCCCC(=O)O	28.2µM*	-25.7%
O=C(CCn1cncn1)NCC1Cc2cc(-c3ccsc3)cc(Cl)c2O1 (centres undefined)	-23.9%	?
COc1ccc2cc(CNC3CCS(=O)(=O)C3)c(-c3ccc(OC)c(OC)c3)nc2c1 (centres undefined)	-7.7%	4.2%
CCCc1c(OCCCOc2ccc(OCC(=O)O)cc2)ccc(CC=O)c1O	44.7µM*	-30.8%
Cc1cccc(CNc2nc(-c3ccc4c(c3)OCO4)nc3ccccc23)c1	?	112µM*
CC(C)C[C@@H](COc1ccccc1)N1CCN(Cc2ccccc2)CCC1=O	17.8µM*	-21.0%
C[C@@H]1CN(Cc2ccc3c(c2)CN(Cc2cccn2-c2cccnc2)CCO3)C[C@H](C)O1	0.1%	6.9%
Clc1ccc(C(Cn2ccnc2)OCc2c(Cl)cccc2Cl)c(Cl)c1 (centres undefined)	?	39.8µM*!
Nc1c(S(=O)(=O)O)cc(Nc2ccc(Nc3nc(Cl)nc(Nc4ccc(S(=O)(=O)O)cc4)n3)c(S(=O)(=O)O)c2)c2c1C(=O)c1ccccc1C2=O	79.4µM*	?
COc1ccc2[nH]cc(CCNc3ncnc4ccc(-c5cccc(C#N)c5)cc34)c2c1	-22.5%	23.6%
NCCC[C@H](N)CC(=O)N[C@H]1CNC(=O)[C@H]([C@H]2C[C@H](O)N=C(N)N2)NC(=O)C(=CNC(N)=O)NC(=O)[C@H](CO)NC(=O)[C@H](CO)NC1=O	-3.0%[29.6 µM]	2.6%
CC(C)c1c(C(=O)NC(c2cccnc2)C(F)(F)F)cnn1-c1nccc(-c2cccs2)n1 (centres undefined)	?	4.1%
O=c1c(-c2cccs2)nc2cnc(Oc3ccccc3)nc2n1C1CC1	-22.3%	-21.7%
SMILES	EPAC2 antag	EPAC1 ag val
COc1ccccc1-c1ccc2ncnc(N(C)Cc3ccco3)c2c1	50.1µM*	?
C[C@H](CSC(=O)c1ccccc1)C(=O)N1C[C@@H](Sc2ccccc2)C[C@H]1C(=O)O	5.3%	-21.0%
Cc1nc(CC(=O)NCC2Cc3cc(F)cc(-c4ccc(F)c(C)c4)c3O2)cs1 (centres undefined)	-47.6%	11.0%
Cc1cnc(SCc2ccccn2)nc1C1CCCN(C(=O)c2cc3ccccc3oc2=O)C1 (centres undefined)	-15.0%	17.8%
COc1ccc2c(c1)-c1nc(-n3ncc(C(=O)NCc4cccnc4)c3C3CC3)ncc1CC2	-7.5%	0.1%
COc1ccc2[nH]cc(CCNc3ncnc4ccc(-c5ccccc5C#N)cc34)c2c1	-21.3%	112µM*
COc1cccc(-c2nc(NCc3ccccc3OC)c3ccccc3n2)c1	-23.3%	?
C[C@@H]1[C@H](O)[C@@H](C)/C=C/C=C\C=C\C=C\C=C\C=C\C=C\[C@H](O[C@@H]2O[C@H](C)[C@@H](O)[C@H](N)[C@@H]2O)C[C@@H]2O[C@](O)(C[C@@H](O)C[C@@H](O)[C@H](O)CC[C@@H](O)C[C@@H](O)CC(=O)O[C@H]1C)C[C@H](O)[C@H]2C(=O)O (stereo in doubt)	0.8%	4.3%
